Where “and” joins values, the source holds several entries; their conditions need not be identical. Equal entries are not always repeated. Out of some 5,500 compounds screened, about 2,000 (36%) were called active. Roughly 18% stayed inconclusive and do not appear here. Cut-off read from the data, not from the text of the source: active = normalized growth mostly below about 0.91 (no sharp cut-off); inconclusive = no clear call, values can overlap the other calls; inactive = mostly above about 0.92. The list shows a part of the results.
Assay: chemical genetic growth profiling, strain panel (AID 1159580);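 note: tested at 20 µM; growth read once vehicle control cultures reached saturation at 30 °C; 1 = growth at the plate median or of vehicle wells; lower values mean less growth of the strain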
Details: S. cerevisiae deletion strains, growth OD

Measured: normalized growth

CC(=O)Oc1ccc(/C=C/c2cc(OC(C)=O)cc(OC(C)=O)c2)cc1
inactive: locus YAL021C, strain ccr4, stronger effect = lower value 0.979 | locus YAL026C, strain drs2, stronger effect = lower value 0.984 | locus YAL030W, strain snc1, stronger effect = lower value 0.97 | locus YBL061C, strain skt5, stronger effect = lower value 0.976 | locus YBR009C, strain hhf1, stronger effect = lower value 0.962 | locus YBR021W, strain FUR4, stronger effect = lower value 0.96 | locus YBR023C, strain chs3, stronger effect = lower value 0.975 | locus YBR171W, strain sec66, stronger effect = lower value 0.978 | locus YBR229C, strain ROT2, stronger effect = lower value 0.997 | locus YBR231C, strain swc5, stronger effect = lower value 0.986 | locus YBR279W, strain paf1, stronger effect = lower value 0.978 | locus YCL011C, strain gbp2, stronger effect = lower value 0.972 | locus YCL016C, strain dcc1, stronger effect = lower value 0.98 | locus YCL029C, strain bik1, stronger effect = lower value 1.01 | locus YCL061C, strain MRC1, stronger effect = lower value 0.953 | locus YCL069W, strain vba3, stronger effect = lower value 0.984 | locus YCR088W, strain abp1, stronger effect = lower value 0.979 | locus YDL005C, strain med2, stronger effect = lower value 0.963 | locus YDL035C, strain GPR1, stronger effect = lower value 0.984 | locus YDL040C, strain nat1, stronger effect = lower value 0.963 | locus YDL074C, strain BRE1, stronger effect = lower value 0.982 | locus YDL101C, strain DUN1, stronger effect = lower value 0.993 | locus YDL134C, strain PPH21, stronger effect = lower value 0.97 | locus YDL185W, strain tfp1, stronger effect = lower value 1.02 | locus YDL192W, strain arf1, stronger effect = lower value 0.997 | locus YDR001C, strain nth1, stronger effect = lower value 0.987 | locus YDR069C, strain doa4, stronger effect = lower value 0.966 | locus YDR101C, strain arx1, stronger effect = lower value 0.987 | locus YDR137W, strain rgp1, stronger effect = lower value 0.925 | locus YDR159W, strain sac3, stronger effect = lower value 0.951 | locus YDR162C, strain NBP2, stronger effect = lower value 0.977 | locus YDR195W, strain ref2 0.985 | locus YDR297W, strain sur2, stronger effect = lower value 0.979 | locus YDR318W, strain mcm21, stronger effect = lower value 0.986 | locus YDR334W, strain swr1, stronger effect = lower value 0.981 | locus YDR335W, strain msn5, stronger effect = lower value 0.987 | locus YDR388W, stronger effect = lower value 1 | locus YDR502C, strain sam2, stronger effect = lower value 0.999 | locus YEL003W, strain gim4, stronger effect = lower value 0.969 | locus YEL037C, strain rad23, stronger effect = lower value 0.983 | locus YEL061C, strain CIN8 (second series), stronger effect = lower value 0.99 | locus YEL061C, strain CIN8, stronger effect = lower value 0.999 | locus YER015W, strain faa2, stronger effect = lower value 0.974 | locus YER016W, strain bim1, stronger effect = lower value 0.976 | locus YER110C, stronger effect = lower value 1.01 | locus YER111C, strain swi4, stronger effect = lower value 0.976 | locus YER155C, strain BEM2 (second series), stronger effect = lower value 0.924 | locus YER155C, strain BEM2, stronger effect = lower value 1.01 | locus YER167W, strain BCK2, stronger effect = lower value 0.991 | locus YFR010W, strain ubp6, stronger effect = lower value 0.985 | locus YGL078C, strain dbp3, stronger effect = lower value 0.996 | locus YGL086W, strain mad1, stronger effect = lower value 0.994 | locus YGL167C, strain pmr1, stronger effect = lower value 0.978 | locus YGL173C, strain kem1, stronger effect = lower value 0.961 | locus YGL227W, strain vid30, stronger effect = lower value 0.982 | locus YGL240W, strain doc1, stronger effect = lower value 0.942 | locus YGL248W, strain PDE1, stronger effect = lower value 0.974 | locus YGL253W, strain hxk2, stronger effect = lower value 0.973 | locus YGR135W, strain pre9, stronger effect = lower value 0.977 | locus YGR229C, strain SMI1, stronger effect = lower value 1.01 | locus YGR252W, strain gcn5, stronger effect = lower value 0.951 | locus YHR013C, strain ard1, stronger effect = lower value 0.978 | locus YHR027C, strain rpn1, stronger effect = lower value 0.975 | locus YHR030C, strain SLT2, stronger effect = lower value 1.01 and 1.03 | locus YHR079C, strain IRE1 (second series), stronger effect = lower value 1 | locus YHR079C, strain IRE1, stronger effect = lower value 1.03 | locus YHR094C, strain hxt1, stronger effect = lower value 1 | locus YHR129C, strain ARP1, stronger effect = lower value 0.985 | locus YHR142W, strain chs7, stronger effect = lower value 0.968 | locus YHR200W, strain rpn10, stronger effect = lower value 1.01 | locus YIL066C, strain RNR3, stronger effect = lower value 0.965 | locus YIL073C, strain SPO22, stronger effect = lower value 1.04 | locus YIL125W, strain kgd1, stronger effect = lower value 1.02 | locus YIR030C, strain dcg1, stronger effect = lower value 0.99 | locus YJL092W, strain hpr5, stronger effect = lower value 0.977 | locus YJL095W, strain BCK1 (second series), stronger effect = lower value 0.983 | locus YJL095W, strain BCK1, stronger effect = lower value 0.962 and 0.998 | locus YJL115W, strain asf1, stronger effect = lower value 0.992 | locus YJL129C, strain trk1, stronger effect = lower value 0.978 | locus YJL134W, strain LCB3, stronger effect = lower value 1.01 | locus YJL154C, strain vps35, stronger effect = lower value 0.983 | locus YJL164C, strain tpk1, stronger effect = lower value 0.96 | locus YJL166W, strain qcr8, stronger effect = lower value 0.95 | locus YJL168C, strain set2, stronger effect = lower value 0.997 | locus YJL187C, strain SWE1 (second series), stronger effect = lower value 0.98 | locus YJL187C, strain SWE1, stronger effect = lower value 0.993 | locus YJR043C, strain POL32, stronger effect = lower value 0.979 | locus YJR066W, strain TOR1, stronger effect = lower value 0.972 | locus YJR075W, strain HOC1, stronger effect = lower value 0.985 | locus YKL009W, strain mrt4, stronger effect = lower value 1.04 | locus YKL068W, stronger effect = lower value 1 | locus YKL085W, strain MDH1 (second series), stronger effect = lower value 0.999 | locus YKL085W, strain MDH1, stronger effect = lower value 0.999 | locus YKL160W, strain elf1, stronger effect = lower value 0.959 | locus YKL190W, strain CNB1, stronger effect = lower value 1 | locus YKR001C, strain vps1, stronger effect = lower value 0.982 | locus YKR026C, strain gcn3, stronger effect = lower value 0.979 | locus YKR091W, strain srl3, stronger effect = lower value 0.983 | locus YLL001W, strain dnm1, stronger effect = lower value 0.966 | locus YLL026W, stronger effect = lower value 0.976 | locus YLL041C, strain sdh2, stronger effect = lower value 0.98 | locus YLR027C, strain aat2, stronger effect = lower value 0.979 | locus YLR039C, strain RIC1, stronger effect = lower value 0.928 | locus YLR058C, strain SHM2, stronger effect = lower value 0.99 | locus YLR102C, strain apc9, stronger effect = lower value 1.03 | locus YLR113W, strain HOG1, stronger effect = lower value 0.934 | locus YLR221C, strain rsa3, stronger effect = lower value 0.949 | locus YLR258W, strain gsy2, stronger effect = lower value 0.957 | locus YLR262C, strain YPT6 (second series), stronger effect = lower value 0.907 | locus YLR262C, strain YPT6, stronger effect = lower value 0.925 | locus YLR268W, strain sec22, stronger effect = lower value 0.999 | locus YLR320W, strain mms22, stronger effect = lower value 0.921 | locus YLR330W, strain CHS5, stronger effect = lower value 0.996 | locus YLR342W, strain FKS1 (second series), stronger effect = lower value 1.01 | locus YLR342W, strain FKS1, stronger effect = lower value 0.968 | locus YLR357W, strain rsc2, stronger effect = lower value 0.937 | locus YLR370C, strain arc18, stronger effect = lower value 0.981 | locus YLR371W, strain rom2, stronger effect = lower value 0.995 | locus YLR384C, strain iki3, stronger effect = lower value 0.959 | locus YLR418C, strain cdc73, stronger effect = lower value 0.889 | locus YML016C, strain PPZ1, stronger effect = lower value 0.999 | locus YML032C, strain rad52, stronger effect = lower value 1.01 | locus YML120C, strain ndi1, stronger effect = lower value 0.985 | locus YML124C, strain tub3, stronger effect = lower value 0.998 | locus YMR078C, strain ctf18, stronger effect = lower value 1.01 | locus YMR125W, strain sto1, stronger effect = lower value 0.974 | locus YMR129W, stronger effect = lower value 0.985 | locus YMR205C, strain PFK2, stronger effect = lower value 0.948 | locus YMR223W, strain ubp8, stronger effect = lower value 0.959 | locus YMR231W, strain pep5, stronger effect = lower value 0.965 | locus YMR263W, strain SAP30, stronger effect = lower value 0.988 | locus YMR307W, strain GAS1, stronger effect = lower value 1.16 | locus YNL067W, strain RPL9B, stronger effect = lower value 0.973 | locus YNL071W, strain lat1, stronger effect = lower value 0.952 | locus YNL153C, strain GIM3, stronger effect = lower value 0.989 | locus YNL183C, strain NPR1, stronger effect = lower value 0.935 | locus YNL209W, strain ssb2, stronger effect = lower value 0.984 | locus YNL233W, strain BNI4, stronger effect = lower value 0.948 | locus YNL248C, strain rpa49, stronger effect = lower value 0.961 | locus YNL250W, strain rad50, stronger effect = lower value 0.998 | locus YNL271C, strain bni1, stronger effect = lower value 1.02 | locus YNL298W, strain CLA4, stronger effect = lower value 0.989 | locus YNL307C, strain MCK1, stronger effect = lower value 0.977 | locus YNL322C, strain KRE1 (second series), stronger effect = lower value 0.964 | locus YNR049C, strain mso1, stronger effect = lower value 0.978 | locus YNR052C, strain pop2, stronger effect = lower value 0.981 | locus YOL006C, strain TOP1, stronger effect = lower value 0.883 | locus YOL012C, strain htz1 0.967 | locus YOL147C, strain pex11, stronger effect = lower value 1 | locus YOR001W, strain rrp6, stronger effect = lower value 0.96 | locus YOR061W, strain CKA2, stronger effect = lower value 1.01 | locus YOR069W, strain VPS5, stronger effect = lower value 1 | locus YOR070C, strain gyp1, stronger effect = lower value 0.959 | locus YOR080W, strain dia2, stronger effect = lower value 1.01 | locus YOR083W, strain WHI5, stronger effect = lower value 0.958 | locus YOR106W, strain vam3, stronger effect = lower value 0.988 | locus YOR136W, strain idh2, stronger effect = lower value 1.01 | locus YOR144C, strain elg1, stronger effect = lower value 1.01 | locus YOR184W, strain ser1, stronger effect = lower value 0.904 | locus YOR231W, strain MKK1, stronger effect = lower value 1 | locus YOR265W, strain rbl2, stronger effect = lower value 0.968 | locus YOR270C, strain vph1, stronger effect = lower value 0.919 | locus YOR290C, strain snf2, stronger effect = lower value 0.944 | locus YOR316C, strain cot1, stronger effect = lower value 1.02 | locus YPL051W, strain arl3, stronger effect = lower value 0.98 | locus YPL055C, strain LGE1, stronger effect = lower value 0.947 | locus YPL078C, strain atp4, stronger effect = lower value 0.963 | locus YPL106C, strain sse1, stronger effect = lower value 0.91 | locus YPL240C, strain hsp82, stronger effect = lower value 0.976 | locus YPL241C, strain CIN2, stronger effect = lower value 0.998 | locus YPL256C, strain CLN2, stronger effect = lower value 1.04 | locus YPR119W, strain clb2, stronger effect = lower value 1.01 | locus YPR141C, strain kar3, stronger effect = lower value 1.01 | locus YPR163C, strain tif3, stronger effect = lower value 0.994 | locus YPR167C, strain met16, stronger effect = lower value 1.02 | strain wtn01, stronger effect = lower value 1.01
active: locus YDR392W, strain spt3, stronger effect = lower value 0.668

Reference: PubChem BioAssay AID1159580 (chemical genetic matrix, 2015)
